# POLI inh: blocks human DNA polymerase iota activity | Q9UNA4 | AID 588590 | Pol iota fluorescent replication assay, 10 min | Potency, µM (series often up to 115 µM), for the others: at the highest dose activity, negative = inhibition, actives largely listed as inhibitors | 390,000 compounds, 1% hits
#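 Fluorescent replication assay read twice, at 0 min and 10 min after adding 50 nM (final) substrate. Enzyme (10 nM) and compounds were first incubated 15 min at room temperature; enzyme-free buffer wells were negative controls.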
# Pol eta inh-1: DNA polymerase eta (human) inhibition | recombinant Pol eta, fluorescent DNA replication assay | Potency, µM (titrated, usually from 114 µM), for the others: at the top dose activity change, negative = inhibition, most hits filed as inhibitors | 390,000 compounds, 1.2% hits; also: % is scaled to controls: 0 for no effect and ±100 for the full control effect
#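 Pol eta at 10 nM preincubated with compounds 15 min at room temperature; reaction started with fluorescent substrate (50 nM final) and read kinetically at 0 and 10 min.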
# FEN1 inh-1: blocks human flap endonuclease 1 | Recombinant FEN1 flap cleavage, fluorescence, 15 min | AID 588795 | P39748 | 390,000 compounds, 0.35% hits | Potency, µM (top dose mostly 114 µM), for inactives: at the highest dose activity change, negative = inhibition, usual class: inhibitors; also: % is scaled to controls: 0 for no effect and ±100 for the full control effect; nearly all actives have a fitted effect of over 65% in size
#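 In this screen, 50 nM flap DNA substrate was added to 10 nM FEN1 pretreated with compound for 15 min at room temperature; cleavage was followed with reads at 0 and 15 min, and Hill fitting gave concentration–response parameters.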
# Pol beta inh: inhibitors of human DNA polymerase beta | AID 485314 | Pol beta primer extension/strand displacement, fluorescence kinetic | Potency, µM (top dose mostly 114 µM), for inactives: top-dose activity change, negative = inhibition, usual class: inhibitors | 340,000 compounds, 1.3% hits; also: % is scaled to controls: 0 for no effect and ±100 for the full control effect
#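 Values derive from four-parameter Hill fits of normalized kinetic data: reads at 0 and 10 min following addition of 50 nM substrate to 10 nM Pol beta preincubated 15 min with compound.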
# TDP1 inh: blocks human tyrosyl-DNA phosphodiesterase 1. Potency, µM (titrated, usually from 130 µM), for the others: at the top dose activity change, negative = inhibition, most hits filed as inhibitors. AID 485290. recombinant TDP1, AlphaScreen DNA substrate cleavage. Q9NUW8. 350,000 compounds, 0.28% hits; also: % is scaled to controls: 0 for no effect and ±100 for the full control effect; nearly all actives have a fitted effect of over 40% in size
#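 Compounds were preincubated with Tdp1 (1 nM final) for 15 min at room temperature before substrate (15 nM final) started a 5 min reaction; beads (10 ug/ml final) were then added for 10 min before AlphaScreen detection.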
# Pol kappa inh-1: DNA polymerase kappa (human) inhibition; Q9UBT6; purified Pol kappa, fluorescent DNA synthesis assay, 10 min; Potency, µM (series often up to 107 µM), for inactives: at the highest dose activity, negative = inhibition, most hits filed as inhibitors; 400,000 compounds, 0.53% hits; AID 588579; also: % is scaled to controls: 0 for no effect and ±100 for the full control effect
#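 Pol kappa 10 nM + cpd, 15 min RT; start w/ substrate 50 nM final; fluorescence kinetic read, 0 and 10 min. Neg ctrl: buffer, no enzyme.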
# TbPGK inh: validation of Trypanosoma brucei phosphoglycerate kinase inhibitors; shares compounds with Pol kappa inh-1; TbPGK coupled GAPDH assay, Kinase-Glo luminescence; Potency, µM (highest dose often 57.5 µM), for inactives: at the highest dose activity change, negative = inhibition, usual class: inhibitors; 500 compounds, 79% hits; AID 686980; also: % is scaled to controls: 0 for no effect and ±100 for the full control effect; nearly all actives have a fitted effect of over 65% in size
# Target sequence (P07378 whole entry, looked up): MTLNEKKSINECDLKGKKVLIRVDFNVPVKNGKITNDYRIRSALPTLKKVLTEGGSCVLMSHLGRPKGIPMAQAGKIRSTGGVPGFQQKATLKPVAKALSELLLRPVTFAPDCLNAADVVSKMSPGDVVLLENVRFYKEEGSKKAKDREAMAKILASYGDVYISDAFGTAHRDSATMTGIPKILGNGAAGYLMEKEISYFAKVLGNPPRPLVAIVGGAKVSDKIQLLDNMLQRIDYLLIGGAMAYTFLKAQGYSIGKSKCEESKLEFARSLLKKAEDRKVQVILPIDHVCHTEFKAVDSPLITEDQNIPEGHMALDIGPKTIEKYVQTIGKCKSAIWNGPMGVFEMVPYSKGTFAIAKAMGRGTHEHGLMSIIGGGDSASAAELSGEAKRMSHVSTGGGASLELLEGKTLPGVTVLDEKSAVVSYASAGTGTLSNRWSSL
# POLI cherry-pick: Inhibitors of human DNA polymerase iota, confirmation | shares compounds with Pol kappa inh-1 | Pol iota primer extension, TAMRA/BHQ fluorescence | Potency, µM, usual class: inhibitors | 1,500 compounds, 77% hits
# Pol kappa inh-2: Pol kappa (human) inhibition, cherry-pick confirmation; shares compounds with Pol eta inh-1; purified Pol-kappa, fluorescent strand-displacement substrate; Potency, µM, actives largely listed as inhibitors; 920 compounds, 76% hits
# Pol eta inh-2: confirmation of human DNA polymerase eta inhibitors | shares compounds with Pol eta inh-1 | Pol eta primer extension, TAMRA/BHQ fluorescence, 10 min | Potency, µM, hits mostly inhibitors | 2,600 compounds, 64% hits
# FEN1 inh-2: confirmation of human FEN1 inhibitors. 880 compounds, 79% hits. FEN1 flap cleavage, TAMRA/BHQ2 fluorogenic DNA substrate. shares compounds with FEN1 inh-1. Potency, µM, hits mostly inhibitors; also: nearly all actives have a fitted effect of over 60% in size
# Starred values were filed as active, the others as inactive; ? = inconclusive; . = not tested or not shown; [ ] = remark or other dose. An excerpt weighted towards active compounds, which were near 2.4% of everything screened. Calls follow the shape of the dose curve; as a rule, active = well fitted curve in the direction sought with a large enough effect; inconclusive = small, poorly fitted or top-dose-only effect, or another doubt; inactive = no such curve, though single readings can be large; an effect the other way counts as inactive or inconclusive. Potency is read from the fitted curve at half-maximal effect.
SMILES,POLI inh,Pol eta inh-1,FEN1 inh-1,Pol beta inh,TDP1 inh,Pol kappa inh-1,POLI cherry-pick,Pol eta inh-2,FEN1 inh-2,others
Nc1ccc2nc(-c3cccc(-c4nc5ccc(N)cc5[nH]4)n3)[nH]c2c1,14µM*,20µM*,?,25µM*,.,56µM*,17*,19*,1.7*,Pol kappa inh-2=27*
O=C(N/N=C/c1cc([N+](=O)[O-])ccc1O)c1ccc(COc2ccc3c(c2)CCC3)o1,38%,1%,-8%,22%,?,-8%,.,.,.,
Cc1ccc(/C=C2\SC(=S)N(C3CCS(=O)(=O)C3)C2=O)cc1 (stereo not given),45%,7%,6%,31%,0%,-11%,.,.,.,
O=C(O)c1cc(O)c2c(c1)C(=O)c1cccc(O)c1C2=O,40µM*,50µM*,?,11µM*,-3%,50µM*,67*,76*,4.3*,Pol kappa inh-2=47*
CC[C@@]12CCCN3CCc4c(n(c5ccccc45)C(=O)C1)[C@H]32,.,.,.,.,12%[21 µM],7%[12 µM],.,.,.,
COC1C(OC(=O)/C=C/C=C/C=C/C=C/C(=O)O)CCC2(CO2)C1C1(C)OC1CC=C(C)C (stereo not given),.,.,.,.,-6%,-5%[60.1 µM],.,.,.,
COc1c(O)c(O)c2cc(OC)c3c(OC)cc(=O)c4c5c(=O)c(OC)c(C(C)=O)c6c5c(c1CC=6C)c2c34,.,.,.,.,25%,13%[60.1 µM],.,.,.,
COc1cc(/C=N/N2C(=O)CSC2=S)cc(Br)c1O,?,25µM*,79µM*,35µM*,?,40µM*,?,67*,43*,Pol kappa inh-2=38*
CCN(CC)CCCNC(=O)c1cc2c(-c3cccc(OC)c3)nn(C)c2s1,-23%,12%,?,-27%,.,-3%,.,.,?,
CC(/C=C1\SC(=S)N(CCC(=O)Nc2cccc(C(=O)O)c2)C1=O)=C\c1ccccc1,-12%,?,-11%,?,.,-14%,.,?,.,Pol kappa inh-2=?
O=C(CCN1C(=O)/C(=C/c2ccco2)SC1=S)Nc1ccc(C(=O)O)c(O)c1,4µM*,4.5µM*,35µM*,?,.,20µM*,30*,?,85*,Pol kappa inh-2=17*
COc1ccc(/C=C/C(=O)NC(=S)Nc2cc([N+](=O)[O-])ccc2O)cc1OC,16µM*,25µM*,22µM*,18µM*,-14%,?,75*,30*,60*,
O=C(CCS(=O)(=O)c1ccccc1)N(Cc1cccnc1)c1nc2c(Cl)cccc2s1,11%,-17%,1%,2%,3%,11%,.,.,.,
Cc1ccc(C(=O)Nc2nnc(CC(=O)N/N=C/c3ccc(O)c(O)c3)s2)cc1,?,3.5µM*,11µM*,3.5µM*,.,?,9.5*,17*,38*,TbPGK inh=4.1µM*
Cc1ccc(-n2cccc2/C=C2\C(=N)N3N=C(c4ccco4)SC3=NC2=O)cc1,20µM*,14µM*,22µM*,10µM*,56µM*,?,?,76*,43*,
CN(C)c1ccc(/C=N\Nc2ccc([N+](=O)[O-])cc2[N+](=O)[O-])cc1Br,15%,.,-3%,.,.,2%,.,.,.,
Cc1cccc(C(=O)Nc2c(C(=O)NCc3ccc(Cl)cc3)sc3nc(C)cc(C)c23)c1,-9%,-14%,-13%,37%,-2%,-1%,.,.,.,
O=C(CCl)N(c1ccccc1)c1ccccc1,19%,-16%,-1%,?,5%,-3%,.,.,.,
CN(C)/[N+]([O-])=N/Oc1ccc([N+](=O)[O-])cc1C(F)(F)F,25%,.,-13%,.,.,-8%,.,.,.,
Cc1cccc(C(=O)Nc2scc(-c3ccc(Br)cc3)c2C(=O)O)c1,80%,-4%,-8%,.,.,-8%,.,.,.,
Oc1ccc(CNc2cccnc2)c2cccnc12,.,.,.,.,5%,.,?,.,38*,
O=S(=O)(NCCNc1nc(-c2ccco2)nc2ccccc12)c1ccccc1,.,.,.,.,3%,.,.,.,.,
CCCCC/C=C\CC(O)/C=C/c1cccc(CC(O)CCCCO)n1 (stereo not given),6%[58.9 µM],-6%[57.1 µM],.,15%[57.1 µM],-13%[56.1 µM],-2%[60.1 µM],.,.,.,
COc1cccc2c1C(=O)c1c(O)c3c(c(O)c1C2=O)CC(O)(C(C)=O)CC3OC1CC(N(C)C)C(O)C(C)O1 (stereo not given),22µM*,11µM*,32µM*,.,.,?,11*,19*,38*,Pol kappa inh-2=24*
O=C(Nc1cccnc1)c1cccc(-c2cc3ccccc3oc2=O)c1,40%,-12%,-3%,?,-8%,-7%,.,.,.,
SMILES,POLI inh,Pol eta inh-1,FEN1 inh-1,Pol beta inh,TDP1 inh,Pol kappa inh-1,POLI cherry-pick,Pol eta inh-2,FEN1 inh-2,others
O=C(O)c1ccccc1-c1c2cc(I)c(=O)c(I)c-2oc2c(I)c(O)c(I)cc12,13µM*,16µM*,40µM*,.,22%,22µM*,19*,67*,38*,TbPGK inh=10µM*;Pol kappa inh-2=30*
COc1cc(Cl)c(C)cc1NC(=O)CSc1ncc(S(=O)(=O)c2ccc(C(C)(C)C)cc2)c(=O)[nH]1,?,10µM*,?,10µM*,?,?,21*,30*,48*,TbPGK inh=21µM*
CC(=O)Nc1sc2c(c1-c1nc3ccccc3s1)CCOC2,.,.,.,.,.,.,.,.,?,
Cc1cc(C)n(Cc2ccc(C(=O)N/N=C/c3ccc(-c4ccc([N+](=O)[O-])cc4)o3)o2)n1,10µM*,6.3µM*,56µM*,2µM*,.,25µM*,17*,43*,76*,
COc1ccc(-c2nn(-c3ccccc3)cc2/C=C2/SC(=S)N(CCC(=O)O)C2=O)c(C)c1,?,32µM*,?,32µM*,40µM*,?,75*,?,67*,
COc1ccc(OC)c2c(=O)cc(C(=O)O)[nH]c12,159%,-10%,1%,-26%,.,-1%,.,.,.,
Cc1c(Br)c(=O)oc2c(Br)c(O)c(O)cc12,13µM*,3.2µM*,28µM*,4.5µM*,5%,22µM*,24*,5.4*,30*,TbPGK inh=6.5µM*
CN1/C(=C\C=C2/C(=O)Oc3ccccc3C2=O)C(C)(C)c2ccccc21,-11%,89µM*,35µM*,45µM*,3%,?,75*,54*,19*,Pol kappa inh-2=24*
Cc1cccc(-c2ccc(-c3cc(=O)oc4cc(C)cc(C)c34)cc2)c1,.,.,.,.,-5%,-14%,.,.,.,

# High-throughput results as filed in PubChem BioAssay.
